The results in this text go back to the supplement of paper PMC12350171.

In the test the test system is Haemophilus parainfluenzae. The test is described as follows: growth AUC normalised to DMSO control (fraction of control); higher = less growth inhibition, active = hit call of the paper. The settings on record: 20 µM. In a few lines:
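Pathogens passaged twice anaerobically were inoculated at a starting OD578 of 0.01 into pre-reduced mGAM plates with drug at 20 μM and 1% DMSO, sealed with breathable membranes. Haemophilus parainfluenzae medium was supplemented with hemin and NAD. OD578 was read hourly for 24 h, with three biological replicates. Growth-curve AUC was computed by the trapezoidal rule up to the exponential-to-stationary transition and normalised to DMSO controls on the same plate.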

Counter-ions that a name gives are not always drawn. Unmarked numbers belong to inactive results.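 How the source made its calls: active = AUC significantly below DMSO controls by Student t-fit with adjusted P under 0.01; inactive = not significantly reduced.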

On to `c1ccc(CC2=NCCN2)cc1` [Tolazoline hydrochloride], for which the “growth AUC normalised to DMSO control” value is 1.03.

On to `CCCN(CCC)CCc1cccc2c1CC(=O)N2` [Ropinirole hydrochloride], for which the “growth AUC normalised to DMSO control” value is 1.

`CC(C)NC[C@H](O)COc1ccc(CC(N)=O)cc1` [(S,-) Atenolol]: the “growth AUC normalised to DMSO control” value was 1.01.

In the case of `COc1cc2nc(N3CCN(C(=O)c4ccco4)CC3)nc(N)c2cc1OC` [Prazosin hydrochloride], the “growth AUC normalised to DMSO control” value is 0.981.

Consider `Cc1cccc(C)c1NC(=O)CN1CCN(CCCC(c2ccc(F)cc2)c2ccc(F)cc2)CC1` [Lidoflazine], for which the “growth AUC normalised to DMSO control” value was 1.02.

On to `Cn1c(=O)c2c(ncn2CC(=O)O)n(C)c1=O` [Acefylline], for which the “growth AUC normalised to DMSO control” value is 0.969.

In the case of `CC(=O)Oc1ccccc1C(=O)Oc1ccccc1C(=O)O` [Acetylsalicylsalicylic acid], the “growth AUC normalised to DMSO control” value was 0.885.

Turning to `CN1CCC(=C2c3ccccc3C=Cc3ccccc32)CC1` [Cyproheptadine hydrochloride], the “growth AUC normalised to DMSO control” value was 0.921.

As to `Cc1ncc([N+](=O)[O-])n1CC(O)CCl` (centres undefined) [Ornidazole], the “growth AUC normalised to DMSO control” value was 1.

With `Cc1ccccc1C(OCCN(C)C)c1ccccc1` (centres undefined) [Orphenadrine hydrochloride], the “growth AUC normalised to DMSO control” value is 0.954.

Take `CN(CCOc1ccc(CC2SC(=O)NC2=O)cc1)c1ccccn1` (centres undefined) [Rosiglitazone hydrochloride]: the “growth AUC normalised to DMSO control” value is 1.06.

`CC(=O)OCC(=O)[C@@]12OC(C)(C)O[C@@H]1C[C@H]1[C@@H]3C[C@H](F)C4=CC(=O)C=C[C@]4(C)[C@@]3(F)[C@@H](O)C[C@@]12C` [Fluocinonide]: the “growth AUC normalised to DMSO control” value is 0.999.

Take `O=C(CCNNC(=O)c1ccncc1)NCc1ccccc1` [Nialamide]: the “growth AUC normalised to DMSO control” value was 1.01.

With `NC(=O)NC1NC(=O)NC1=O` (centres undefined) [Allantoin], the “growth AUC normalised to DMSO control” value was 0.974.

On to `Clc1ccc(C(Cn2ccnc2)OCc2csc3c(Cl)cccc23)c(Cl)c1` (centres undefined) [Sertaconazole nitrate], for which the “growth AUC normalised to DMSO control” value was 1.07.

In the case of `CN(C/C=C/c1ccccc1)Cc1cccc2ccccc12` [Naftifine hydrochloride], the “growth AUC normalised to DMSO control” value is 0.977.

With `C[C@]12CCC(=O)C=C1C=C[C@@H]1[C@@H]2CC[C@@]2(C)[C@H]1CC[C@@]21CCC(=O)O1` [Canrenone], the “growth AUC normalised to DMSO control” value was 1.

Turning to `CC[C@@H](CO)NCCN[C@@H](CC)CO` [Ethambutol dihydrochloride], the “growth AUC normalised to DMSO control” value was 0.809.

Turning to `CC(C)NCC(O)c1ccc2ccccc2c1` (centres undefined) [Pronethalol hydrochloride], the “growth AUC normalised to DMSO control” value is 1.

For the molecule `CC(COc1ccccc1)NC(C)C(O)c1ccc(O)cc1` (centres undefined) [Isoxsuprine hydrochloride], the “growth AUC normalised to DMSO control” value was 0.939.

As for `C=CC1=C(C(=O)O)N2C(=O)[C@@H](NC(=O)/C(=N\O)c3csc(N)n3)[C@H]2SC1` [Cefdinir], the “growth AUC normalised to DMSO control” value is 0.176 (active).

For `COc1c(O[C@@H]2O[C@H](CO)[C@@H](O)[C@H](O)[C@H]2O)cc2c(c1OC)-c1ccc(SC)c(=O)cc1[C@@H](NC(C)=O)CC2` [Thiocolchicoside], the “growth AUC normalised to DMSO control” value is 0.996.

In the case of `CC(=C(CCO)SSCC1CCCO1)N(C=O)Cc1cnc(C)nc1N` (stereo in doubt) [Fursultiamine hydrochloride], the “growth AUC normalised to DMSO control” value was 0.986.

Regarding `COc1cccc2c1C(=O)c1c(O)c3c(c(O)c1C2=O)C[C@@](O)(C(C)=O)C[C@@H]3O[C@H]1C[C@H](N)[C@H](O)[C@H](C)O1` [Daunorubicin hydrochloride], the “growth AUC normalised to DMSO control” value was 0.997.

As for `CC1CS(=O)(=O)CCN1/N=C/c1ccc([N+](=O)[O-])o1` (centres undefined) [Nifurtimox], the “growth AUC normalised to DMSO control” value was 0.596 (active).

For `CCc1c(C)[nH]c2c1C(=O)C(CN1CCOCC1)CC2` (centres undefined) [Molindone hydrochloride], the “growth AUC normalised to DMSO control” value is 1.01.

As to `CC(C)OC(=O)C(C)(C)Oc1ccc(C(=O)c2ccc(Cl)cc2)cc1` [Fenofibrate], the “growth AUC normalised to DMSO control” value is 0.961.

As for `CC(CN(C)C)CN1c2ccccc2Sc2ccccc21` (centres undefined) [Trimeprazine tartrate], the “growth AUC normalised to DMSO control” value is 0.94.

As for `Clc1ccc2nsnc2c1NC1=NCCN1` [Tizanidine hydrochloride], the “growth AUC normalised to DMSO control” value is 0.965.

In the case of `CC(=O)Oc1ccccc1C(=O)O` [Acetylsalicylic acid], the “growth AUC normalised to DMSO control” value was 1.08.

Regarding `Nc1nc(N)nc(-c2cc(Cl)ccc2Cl)n1` [Irsogladine maleate], the “growth AUC normalised to DMSO control” value was 1.01.

Take `CCN(CC)CCNC(C(=O)OCCC(C)C)c1ccccc1` (centres undefined) [Camylofine chlorhydrate]: the “growth AUC normalised to DMSO control” value is 0.98.

Regarding `C[C@]12CC[C@@H]3c4ccc(OS(=O)(=O)O)cc4CC[C@H]3[C@@H]1CCC2=O` [Estropipate piperazine salt], the “growth AUC normalised to DMSO control” value is 0.985.

In the case of `COc1cc(C)nc(-n2nc(C)cc2OC)n1` [Epirizole], the “growth AUC normalised to DMSO control” value was 0.999.

With `CO[C@@]1(NC(=O)C2SC(=C(C(N)=O)C(=O)O)S2)C(=O)N2C(C(=O)O)=C(CSc3nnnn3C)CS[C@@H]21` (some centres undefined) [Cefotetan], the “growth AUC normalised to DMSO control” value was 0.0395 (active).

For `O=C(O)c1cc(=O)c2c(OCC(O)COc3cccc4oc(C(=O)O)cc(=O)c34)cccc2o1` [Cromolyn disodium salt], the “growth AUC normalised to DMSO control” value is 1.01.

Turning to `CN1CCN(c2c(F)cc3c(=O)c(C(=O)O)cn(CCF)c3c2F)CC1` [Fleroxacin], the “growth AUC normalised to DMSO control” value is 0.0399 (active).

As for `CC[C@H](c1ccc(O)cc1)[C@@H](CC)c1ccc(O)cc1` [Hexestrol], the “growth AUC normalised to DMSO control” value is 0.984.

For the molecule `c1ccc(CNc2ncnc3nc[nH]c23)cc1` [Aminopurine, 6-benzyl], the “growth AUC normalised to DMSO control” value is 1.

For `CC(Oc1ccccc1)C(=O)N[C@@H]1C(=O)N2[C@@H]1SC(C)(C)[C@@H]2C(=O)O` (some centres undefined) [Phenethicillin potassium salt], the “growth AUC normalised to DMSO control” value is 0.59 (active).

As for `CC1=C(/C=C/C(C)=C/C=C/C(C)=C\C(=O)O)C(C)(C)CCC1` [Isotretinoin], the “growth AUC normalised to DMSO control” value was 1.02.

In the case of `CC1(C)[C@@H](OC(=O)CCC(=O)O)CC[C@]2(C)[C@H]3C(=O)C=C4[C@@H]5C[C@@](C)(C(=O)O)CC[C@]5(C)CC[C@@]4(C)[C@]3(C)CC[C@@H]12` [Carbenoxolone disodium salt], the “growth AUC normalised to DMSO control” value was 0.964.

As to `Cc1cc(-n2c(=O)[nH]c(=O)n(C)c2=O)ccc1Oc1ccc(SC(F)(F)F)cc1` [Toltrazuril], the “growth AUC normalised to DMSO control” value is 0.954.

Take `c1ccc(CN(CC2=NCCN2)c2ccccc2)cc1` [Antazoline hydrochloride]: the “growth AUC normalised to DMSO control” value was 1.01.

For `CCCc1nn(C)c2c(=O)[nH]c(-c3cc(S(=O)(=O)N4CCN(C)CC4)ccc3OCC)nc12` [Sildenafil], the “growth AUC normalised to DMSO control” value was 1.1.

`CC(C)[N+](C)(CCOC(=O)C1c2ccccc2Oc2ccccc21)C(C)C` [Propantheline bromide]: the “growth AUC normalised to DMSO control” value was 0.988.

As to `CC(C)(C)NC[C@H](O)COc1cccc2c1CCCC2=O` [(-) Levobunolol hydrochloride], the “growth AUC normalised to DMSO control” value is 0.989.

As to `O=c1oc2ccccc2c(O)c1Cc1c(O)c2ccccc2oc1=O` [Dicumarol], the “growth AUC normalised to DMSO control” value was 1.31.

With `CN1Cc2c(N)cccc2C(c2ccccc2)C1` (centres undefined) [Nomifensine maleate], the “growth AUC normalised to DMSO control” value is 0.915.

With `CSc1ccc2c(c1)N(CCC1CCCCN1C)c1ccccc1S2` (centres undefined) [Thioridazine hydrochloride], the “growth AUC normalised to DMSO control” value is 0.72 (active).

On to `OC(CCN1CCCCC1)(c1ccccc1)C1CCCCC1` (centres undefined) [Trihexyphenidyl-D,L hydrochloride], for which the “growth AUC normalised to DMSO control” value was 1.01.

As to `OC(CCN1CCCCC1)(c1ccccc1)c1ccccc1` [Pridinol methanesulfonate salt], the “growth AUC normalised to DMSO control” value was 0.999.

Regarding `CN1CCCN(C(c2ccccc2)c2ccc(Cl)cc2)CC1` (centres undefined) [Homochlorcyclizine dihydrochloride], the “growth AUC normalised to DMSO control” value is 0.942.

On to `CCN(CC)CCNC(=O)c1ccc(N)cc1` [Procainamide hydrochloride], for which the “growth AUC normalised to DMSO control” value was 0.983.

As for `C[N+]1(C)CCC(=C(c2ccccc2)c2ccccc2)CC1` [Diphemanil methylsulfate], the “growth AUC normalised to DMSO control” value is 0.949.

As for `CN[C@H](CC(C)C)C(=O)N[C@H]1C(=O)N[C@@H](CC(N)=O)C(=O)N[C@H]2C(=O)N[C@H]3C(=O)N[C@H](C(=O)N[C@H](C(=O)O)c4cc(O)cc(O)c4-c4cc3ccc4O)[C@H](O)c3ccc(c(Cl)c3)Oc3cc2cc(c3O[C@@H]2O[C@H](CO)[C@@H](O)[C@H](O)[C@H]2O[C@H]2C[C@](C)(N)[C@H](O)[C@H](C)O2)Oc2ccc(cc2Cl)[C@H]1O` [Vancomycin hydrochloride], the “growth AUC normalised to DMSO control” value is 1.01.

With `CC(=O)c1ccc2c(c1)N(CCCN1CCC(CCO)CC1)c1ccccc1S2` [Piperacetazine], the “growth AUC normalised to DMSO control” value was 1.09.

Turning to `CCOC(=O)[C@H](CCc1ccccc1)N[C@H]1CCc2ccccc2N(CC(=O)O)C1=O` [Benazepril hydrochloride], the “growth AUC normalised to DMSO control” value was 0.995.

Consider `CN(C)[C@@H]1C(=O)C(C(=O)NCNCCCC[C@H](N)C(=O)O)=C(O)[C@@]2(O)C(=O)C3=C(O)c4c(O)cccc4[C@@](C)(O)[C@H]3C[C@@H]12` [Lymecycline], for which the “growth AUC normalised to DMSO control” value is 0.935.

As for `COCCOC(=O)C1=C(C)NC(C)=C(C(=O)OC(C)C)C1c1cccc([N+](=O)[O-])c1` (centres undefined) [Nimodipine], the “growth AUC normalised to DMSO control” value was 0.959.

`CC1(C)S[C@@H]2[C@H](NC(=O)[C@H](N)c3ccccc3)C(=O)N2[C@H]1C(=O)O` [Ampicillin trihydrate]: the “growth AUC normalised to DMSO control” value is 0.0576 (active).

In the case of `Nc1nc2c(ncn2COC(CO)CO)c(=O)[nH]1` [Ganciclovir], the “growth AUC normalised to DMSO control” value was 0.989.

Take `NS(=O)(=O)c1cc(Cl)c(Cl)c(S(N)(=O)=O)c1` [Dichlorphenamide]: the “growth AUC normalised to DMSO control” value is 1.03.

Take `COc1ccc(OC)c(C(O)CNC(=O)CN)c1` (centres undefined) [Midodrine hydrochloride]: the “growth AUC normalised to DMSO control” value was 1.02.
